Results reported in ChEMBL document CHEMBL1157539, “Thousands of chemical starting points for antimalarial lead identification” (Nature, 2010).
Where “and” joins values, the source holds several entries; their conditions need not be identical. Equal values may be shown once.

Experiments:
Type in all cases: functional
Plasmodium falciparum [1] = assay: GSK_TCMDC: Inhibition of Plasmodium falciparum 3D7 in whole red blood cells, using parasite LDH activity as an index of growth. Test compounds present at 2uM
Plasmodium falciparum [2] = assay: GSK_TCMDC: Inhibition of Plasmodium falciparum Dd2 in whole red blood cells, using parasite LDH activity as an index of growth. Test compounds present at 2uM
HepG2 = assay: GSK_TCMDC: Percent inhibition of human HepG2 cell line. Test compounds present at 10uM.

Row | Compound | Inhibition (Plasmodium falciparum [1]) | Inhibition (Plasmodium falciparum [2]) | Inhibition (HepG2)
1 | CN(Cc1ccccc1)C1CCCN(c2cc(NC(=O)c3cccs3)ccn2)C1.O=C(O)C(F)(F)F (configuration not stated) | 88% | 90% | 2%
2 | Fc1cccc(COc2ccc(Nc3ncnc4sc(C#CCNC5CCC5)cc34)cc2Cl)c1 | 100% | 73% | 15%
3 | O=C(Cc1ccccc1)NC(c1ccc(Cl)cc1)c1ccc2cccnc2c1O (configuration not stated) | 93% | 64% | 50%
4 | CN1CCN(Cc2ccc(-c3ccc4ncnc(Nc5ccc(OCc6ccccc6)cc5)c4c3)o2)CC1 | 97% | 90% | 9%
5 | COc1ccc(NC(=O)/C=C/c2ccc(-c3ccccc3)cc2)cc1N1CCN(C)CC1.O=C(O)C(=O)O | 90% | 46% | 21%
6 | CC1CCN(CC[C@H]2CCCN2S(=O)(=O)c2cccc(NC(=O)c3ccc(-c4ccc(Cl)cc4)o3)c2)CC1 | 100% | 65% | 45%
7 | COc1ccc(C[C@H](N)C(=O)N[C@H]2[C@@H](O)[C@H](n3cnc4c(N(C)C)ncnc43)O[C@@H]2CO)cc1.Cl | 100% | 91% | 98%
8 | CCOc1ccc(Nc2cc(C)nc(Nc3ccc(OCC)cc3)n2)cc1 | 100% | 49% | 3%
9 | CC(C)N(CCOc1ccc2c(c1)N(C(=O)Nc1ccc(Cl)c(Cl)c1)CC2)C(C)C.O=C(O)C(F)(F)F | 100% | 39% | 15%
10 | C=CCc1cc(Cc2cnc(N)nc2N)cc(CCC)c1O | 90% | 2% | 54%
11 | CCCOC(=O)C1=C(C)NC2=C(C(=O)CC(c3ccc(OC)c(OC)c3)C2)C1c1cccc(O)c1 (configuration not stated) | 100% | 99% | 0%
12 | CC(C)N1CCC(N(Cc2ccc(-c3ccc(C(F)(F)F)cc3)cc2)C(=O)Cn2c(SCc3cccc(F)c3F)cc(=O)c3c2CCC3)CC1.O=C(O)C(O)C(O)C(=O)O | 88% | 42% | 44%
13 | O=C(c1cc2cccc([N+](=O)[O-])c2[nH]1)N1CCC(CCN2CCC(c3c[nH]c4ccccc34)CC2)CC1 | 89% | 24% | 45%
14 | CN(CC(=O)Nc1ccc(F)c(F)c1F)c1ncnc2sc(-c3ccccc3)cc12 | 95% | 34% | 0%
15 | CN(C)CCNc1ncnc2c1[nH]c1ccc(Br)cc12 | 100% | 7% | 2%
16 | CC(C)N1CCN(C(CN2CCN(CCCOc3cccc(F)c3)CC2)c2ccc(F)cc2)CC1.Cl (configuration not stated) | 92% | 38% | 38%
17 | Oc1cccc(Nc2nc(NCc3ccccc3)c3ccccc3n2)c1 | 95% | 99% | 21%
18 | O=C(Nc1ccc(Cl)cn1)c1sc2ccccc2c1O | 99% | 18% | 2%
19 | CC(O)CNc1nc2ccccc2n1CC(=O)Nc1cccc(C(=O)Nc2cccc(C(F)(F)F)c2)c1 (configuration not stated) | 99% | 95% | 2%
20 | COc1ccc2[nH]cc(C3CCN(CCC4CCN(C(=O)/C=C/c5ccc(Cl)c(Cl)c5)CC4)CC3)c2c1 | 100% | 56% | 52%

Row | Compound | Inhibition (Plasmodium falciparum [1]) | Inhibition (Plasmodium falciparum [2]) | Inhibition (HepG2)
21 | CCCCCCCN1CC[C@@H](CCCc2ccnc3ccc(OCCN4CCNCC4)cc23)[C@@H](CC)C1.Cl | 100% | 98% | 82%
22 | O=C(Cn1cc(C=C2SC(=NC3CCCC3)N(C3CCCC3)C2=O)c2ccccc21)N1CCCC1 | 100% | 100% | 5%
23 | C=CCc1c(C(=O)NCC23CC4CC(CC(C4)C2)C3)nc2ccccc2c1O | 86% | 79% | 40%
24 | Cc1ccc(C(=O)N2CCc3cc4nccc(N5CCN6CCC[C@H]6C5)c4cc32)cc1 | 95% | 13% | 5%
25 | C=C(C)CSc1nc2c(c(=O)n1Cc1ccco1)C1(CCCCC1)Cc1ccccc1-2 | 97% | 68% | 2%
26 | O=C1OC(c2cc3ccccc3n2S(=O)(=O)c2ccccc2)(c2cc3ccccc3n2S(=O)(=O)c2ccccc2)c2ccccc21 | 95% | 78% | 1%
27 | CC(C)(CNC(=O)[C@@H]1CCCN(CCOc2ccc(Cl)cc2)C1)c1nc(-c2ccc(Cl)c(O)c2)c(-c2ccncc2)[nH]1.Cl | 92% | 57% | 58%
28 | O=C(Nc1ccc2oc(-c3ccc(Br)cc3)nc2c1)c1ccc([N+](=O)[O-])o1 | 92% | 21% | 9%
29 | N#Cc1cc(C(=O)Nc2ccccc2)c(N)nc1SCC(=O)Nc1ccc(Br)cc1 | 100% | 66% | 11%
30 | CC(C)C[C@@H]1C(=O)N[C@H](C2Cc3ccccc3C2)C(=O)N1[C@@H](C(=O)O)c1ccc(F)cc1F | 98% | 0% | 10%
31 | CCOC(=O)c1c(C)n(-c2ccccc2)c2ccc(OC(=O)c3ccc(S(=O)(=O)N(CC)CC)cc3)cc12 | 94% | 63% | 0%
32 | CCOC(=O)c1cncc(/C=C/c2cc(C)cnc2N)c1 | 86% | 3% | 4%
33 | CC(C)(CN1CCCC1)CN(Cc1ccc(-c2ccc(C(F)(F)F)cc2)cc1)C(=O)Cn1c(CCc2cccc(F)c2F)nc(=O)c2ccccc21.O=C(O)C(O)C(O)C(=O)O | 97% | 64% | 57%
34 | CN(C)c1ccc(CN2CCC(NC(=O)c3ccc(-c4cccc(F)c4)s3)CC2)cc1.O=C(O)C(F)(F)F | 91% | 18% | 55%
35 | COc1ccc(C2c3cc(OC)c(OC)cc3C(=NO)C2C)cc1OC (configuration not stated) | 90% | 6% | 20%
36 | COc1ccc(Nc2nc(NCc3ccco3)c3ccccc3n2)cc1.Cl | 99% | 76% | 38%
37 | CN(CCN(C)C(=O)NCc1ccccc1)C(=O)NCc1ccccc1 | 100% | 0% | 2%
38 | COc1ccc(C2CC(=O)C3=C(C2)NC(C)=C(C(=O)OC(C)C)C3c2ccc(O)cc2)cc1OC (configuration not stated) | 99% | 98% | 0%
39 | CCC(CC(NCCCCNC(=O)c1ccc(NC(=O)c2ccc(Cl)cc2)cc1)c1ccccc1)c1ccccc1OC (configuration not stated) | 100% and 89% | 56% and 76% | 23% and 10%
40 | O=C(/C=C/c1ccc(Cl)c(Cl)c1)NCCCCCCN1CCCN(C(=O)Nc2cccc(Cl)c2)CC1 | 94% | 2% | 26%

Row | Compound | Inhibition (Plasmodium falciparum [1]) | Inhibition (Plasmodium falciparum [2]) | Inhibition (HepG2)
41 | COc1cc(F)c2nccc([C@@H](O)CN3CCC(NCc4ccc5c(n4)NC(=O)CS5)CC3)c2c1 | 100% | 25% | 23%
42 | Fc1ccc2[nH]c(-c3cccc(-c4ccc(CN5CCN(CCN6CCOCC6)CC5)cc4)c3)nc2c1.O=C(O)C(F)(F)F | 100% | 100% | 30%
43 | FC(F)(F)c1cccc(C=NNc2nc3ccccc3[nH]2)c1 | 100% | 99% | 1%
44 | CCn1ccc2c(N3CCCS3(=O)=O)cc(C(=O)N[C@@H](Cc3ccccc3)[C@H](O)CNC(C)(C)c3cccc(OC)c3)cc21 | 99% | 98% | 20%
45 | Cc1ncccc1C(=O)Nc1ccc(-c2cccc(-c3nc4cccc(C)c4[nH]3)c2)cc1 | 95% | 31% | 6%
46 | Cc1ccc(CN2CCN(Cc3cccc(NC(=O)c4ccc5ccccc5c4)c3)CC2)cc1C.O=C(O)C(F)(F)F | 89% | 23% | 62%
47 | CC(C)C1=C[C@H]2C[C@]3(C4OCCO4)[C@@H]4CC[C@@H](C)[C@H]4C[C@@]2(C(=O)OCC2COCO2)[C@]13C(=O)OC(c1ccccc1)c1ccccc1 (some centres not stated) | 92% | 96% | 2%
48 | CCCN1CCC2(CC1)NC(C(=O)NCCC(C)C)Cc1c2[nH]c2cc(Cl)ccc12 (configuration not stated) | 86% | 0% | 13%
49 | O=C(c1ccc([N+](=O)[O-])o1)N1CCC(c2cn(Cc3cccc(F)c3)c3ccccc23)CC1 | 97% | 95% | 1%
50 | COCCN1CCC(N(CC2(O)CCN(c3ccc(C(F)(F)F)cc3)CC2)C(=O)Cn2c(SCc3cccc(F)c3F)cc(=O)c3ccccc32)CC1 | 94% | 75% | 29%
51 | COc1cc(C(=O)NCCCN2CCN(c3cccc(Cl)c3)CC2)ccc1-c1cc2cc(Cl)c(Cl)cc2[nH]1 | 100% | 86% | 35%
52 | Cn1cc(-c2ccccc2C(=O)O)c(=O)c2cc(Cl)ccc21 | 89% | 0% | 16%
53 | O=C(O)C(F)(F)F.OCCN1CCN(Cc2cccc(-c3cccc(-c4nc5cc(F)ccc5[nH]4)c3)c2)CC1 | 100% | 99% | 41%
54 | Cc1cccc(C=NN=c2cc(C)[nH]c3ccc(F)cc23)n1 | 95% | 45% | 1%
55 | O=C(/C=C/c1ccc([N+](=O)[O-])cc1)N1CCC(NS(=O)(=O)c2ccc(Br)cc2)CC1 | 93% | 5% | 0%
56 | CN(C)c1ccc(OCCCCCCOc2ccccc2)cc1.Cl | 85% | 68% | 0%
57 | COc1ccc(-c2cccc(NC(=O)c3ccc(F)cc3)c2)cc1CNC(C)C.O=C(O)C(F)(F)F | 83% | 9% | 32%
58 | COc1ccc2c(c1)CC1CN(CCCCNC(=O)c3ccc(NC(=O)c4cc(Cl)cc(Cl)c4)cc3)CCN1C2 (configuration not stated) | 100% | 57% | 7%
59 | COc1ccc(CCN2CC[C@H](Nc3nc(-c4ccc(F)c(F)c4)nc4ccccc34)C2)cc1S(N)(=O)=O.Cl | 99% | 64% | 18%
